Measured values reported in PubChem BioAssay (EPA / NIEHS).
“And” between values parts separate entries of the source, which are not always exact repeats. Equal values may be shown once. More than one record can exist for a structure, and the calls need not agree. The source made the active and inactive calls. The calls were made as follows: active = hit-call score of the fitted dose curve at least 0.9, where 1 is the maximum; inactive = score below 0.9.

Key:
[1] = biological target: Bile acid receptor (Homo sapiens) (UniProt Q96RI1); experiment: ATG_IR1_CIS: Attagene CIS-FACTORIAL HepG2 Assay for human Nuclear Receptor Subfamily 1 Group H Member 4 (NR1H4), IR1 submotif (AID 2282946); settings: IR1 reporter transcription, actives raise or lower the signal
Bile acid receptor (Homo sapiens), sequence (Q96RI1 whole entry, looked up): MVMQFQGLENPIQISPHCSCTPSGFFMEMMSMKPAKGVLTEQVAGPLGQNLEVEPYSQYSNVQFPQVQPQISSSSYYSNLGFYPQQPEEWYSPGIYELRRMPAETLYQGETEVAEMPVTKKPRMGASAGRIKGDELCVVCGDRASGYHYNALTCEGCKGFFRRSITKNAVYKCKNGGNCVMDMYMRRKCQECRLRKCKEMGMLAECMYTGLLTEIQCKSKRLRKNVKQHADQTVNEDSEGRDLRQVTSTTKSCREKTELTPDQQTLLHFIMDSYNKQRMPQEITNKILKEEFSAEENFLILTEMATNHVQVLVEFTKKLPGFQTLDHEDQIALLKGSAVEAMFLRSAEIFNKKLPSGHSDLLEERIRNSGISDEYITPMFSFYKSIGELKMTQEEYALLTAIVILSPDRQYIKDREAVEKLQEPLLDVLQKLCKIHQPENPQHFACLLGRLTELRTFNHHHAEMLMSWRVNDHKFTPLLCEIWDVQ
In short: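 Fluorescence of capillary-separated, HpaI-digested RT-PCR reporter products gave IR1-element mRNA induction in HepG2 cells 24 h after dosing. Endogenous transcription factors drove the cis-regulated reporters; activity was fitted bidirectionally against DMSO.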

[2] = ATG_GRE_CIS: Attagene CIS-FACTORIAL HepG2 Assay for human Glucocorticoid Response Elements (GRE) (AID 2282947); settings: HepG2 GRE cis-reporter, Attagene multiplex mRNA; actives raise or lower the signal
In short: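 Fluorescence intensity of reporter-specific cDNA fragments, separated by capillary electrophoresis, provides the signal. Constructs carry cis-regulating promoters in transiently transfected HepG2 liver cells; 24 h incubation; fitting is bidirectional against DMSO.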

[3] = ATG_ISRE_CIS: Attagene CIS-FACTORIAL HepG2 Assay for human Interferon Regulatory Factor 1 (IRF1) binding to an Interferon-Stimulated Response Element (ISRE) (AID 2282948); settings: HepG2 ISRE cis-reporter (Attagene), mRNA transcription readout; actives raise or lower the signal
In short: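 Uses HepG2 liver cells transfected with cis-regulated reporters and measures mRNA 24 h post-dosing through RT-PCR, primer-extension labelling and capillary electrophoresis, with DMSO as negative control.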

[4] = ATG_M_06_CIS: Attagene CIS-FACTORIAL HepG2 Assay for M06 Transcription Factor (Internal Marker) (AID 2282950); settings: HepG2 Attagene CIS-FACTORIAL M06 internal marker reporter; actives raise or lower the signal
In short: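 Fluorescence-labelled RT-PCR products from cis-promoter reporter units, cut with HpaI and resolved by capillary electrophoresis, give the signal. Cells are human HepG2, dosed for 24 h. Serves as background control, fitted relative to DMSO.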

[5] = biological target: Hepatocyte nuclear factor 6 (Homo sapiens) (UniProt Q9UBC0); experiment: ATG_HNF6_CIS: Attagene CIS-FACTORIAL HepG2 Assay for human Hepatocyte Nuclear Factor 6 (HNF6) (AID 2282952); settings: HepG2 Attagene cis-factorial HNF6 reporter transcription; actives raise or lower the signal
Hepatocyte nuclear factor 6 (Homo sapiens), sequence (Q9UBC0 whole entry, looked up, the tested form may be a part): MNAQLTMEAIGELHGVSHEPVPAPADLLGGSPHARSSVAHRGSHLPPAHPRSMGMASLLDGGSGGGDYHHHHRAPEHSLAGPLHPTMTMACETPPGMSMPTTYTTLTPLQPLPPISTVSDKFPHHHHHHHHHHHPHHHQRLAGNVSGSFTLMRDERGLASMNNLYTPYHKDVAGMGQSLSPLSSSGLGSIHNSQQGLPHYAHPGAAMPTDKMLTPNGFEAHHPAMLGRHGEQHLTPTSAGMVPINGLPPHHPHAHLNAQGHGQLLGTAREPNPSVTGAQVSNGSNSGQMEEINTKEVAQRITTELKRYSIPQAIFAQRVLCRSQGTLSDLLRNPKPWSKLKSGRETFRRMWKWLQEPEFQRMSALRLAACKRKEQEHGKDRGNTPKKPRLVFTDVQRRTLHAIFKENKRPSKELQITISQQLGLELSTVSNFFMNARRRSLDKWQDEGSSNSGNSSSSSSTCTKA
In short: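 First, HepG2 cells were transfected with the multiplexed cis reporter library and dosed with chemical for 24 h. Next, RNA was reverse-transcribed, PCR-amplified and fluorescently labelled. Finally, HpaI-digested fragments were read by capillary electrophoresis.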

[6] = biological target: Heat shock factor protein 1 (Homo sapiens) (UniProt Q00613); experiment: ATG_HSE_CIS: Attagene CIS-FACTORIAL HepG2 Assay for human Heat Shock Transcription Factor 1 (HSE) (AID 2282953); settings: HepG2 HSE cis-reporter, Attagene RNA transcription; actives raise or lower the signal
Heat shock factor protein 1 (Homo sapiens), sequence (Q00613 whole entry, looked up): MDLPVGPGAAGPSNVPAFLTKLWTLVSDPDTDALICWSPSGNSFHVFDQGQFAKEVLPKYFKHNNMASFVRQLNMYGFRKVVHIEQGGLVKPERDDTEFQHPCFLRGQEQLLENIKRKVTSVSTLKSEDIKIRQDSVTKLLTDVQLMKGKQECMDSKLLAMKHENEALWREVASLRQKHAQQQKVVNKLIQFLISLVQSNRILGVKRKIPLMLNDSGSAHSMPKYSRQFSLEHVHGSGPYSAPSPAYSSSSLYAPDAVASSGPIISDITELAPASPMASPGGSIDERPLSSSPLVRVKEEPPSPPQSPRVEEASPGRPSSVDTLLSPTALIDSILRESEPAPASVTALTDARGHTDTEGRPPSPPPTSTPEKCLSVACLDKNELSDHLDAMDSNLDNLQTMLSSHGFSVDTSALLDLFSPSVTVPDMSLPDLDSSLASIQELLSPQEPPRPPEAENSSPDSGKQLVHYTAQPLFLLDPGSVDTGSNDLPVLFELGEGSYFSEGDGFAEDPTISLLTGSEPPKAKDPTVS
In short: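 After a 24 h incubation with test chemical, transfected HepG2 cells were harvested for RNA; reporter transcripts were measured by RT-PCR and capillary electrophoresis. Values reflect gain or loss of signal relative to DMSO.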

[7] = ATG_MRE_CIS: Attagene CIS-FACTORIAL HepG2 Assay for human Metal Responsive Element (MRE) (AID 2282954); settings: HepG2 MRE cis-reporter transcription, Attagene multiplex; actives raise or lower the signal
In short: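 Measured here is mRNA induction from an MRE cis-element reporter in HepG2 after 24 h, quantified by fluorescence of labelled RT-PCR products on capillary electrophoresis; gain- and loss-of-signal fits use DMSO as baseline.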

[8] = ATG_PBREM_CIS: Attagene CIS-FACTORIAL HepG2 Assay for human Phenobarbital-responsive Enhancer Module (PBREM) (AID 2282955); settings: HepG2 PBREM cis-reporter, Attagene multiplexed transcription; actives raise or lower the signal
In short: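 Reporter mRNA read by RT-PCR, 6-FAM primer extension, HpaI digestion and capillary electrophoresis. Transfected HepG2 cells, 24 h compound exposure. Gain or loss of signal fitted bidirectionally relative to DMSO baseline.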

[9] = biological target: Paired box protein Pax-6 (Homo sapiens) (UniProt P26367); experiment: ATG_Pax6_CIS: Attagene CIS-FACTORIAL HepG2 Assay for human Paired Box 6 (PAX6) (AID 2282956); settings: HepG2 CIS-FACTORIAL PAX6 reporter transcription, RNA readout; actives raise or lower the signal
Paired box protein Pax-6 (Homo sapiens), sequence (P26367 whole entry, looked up): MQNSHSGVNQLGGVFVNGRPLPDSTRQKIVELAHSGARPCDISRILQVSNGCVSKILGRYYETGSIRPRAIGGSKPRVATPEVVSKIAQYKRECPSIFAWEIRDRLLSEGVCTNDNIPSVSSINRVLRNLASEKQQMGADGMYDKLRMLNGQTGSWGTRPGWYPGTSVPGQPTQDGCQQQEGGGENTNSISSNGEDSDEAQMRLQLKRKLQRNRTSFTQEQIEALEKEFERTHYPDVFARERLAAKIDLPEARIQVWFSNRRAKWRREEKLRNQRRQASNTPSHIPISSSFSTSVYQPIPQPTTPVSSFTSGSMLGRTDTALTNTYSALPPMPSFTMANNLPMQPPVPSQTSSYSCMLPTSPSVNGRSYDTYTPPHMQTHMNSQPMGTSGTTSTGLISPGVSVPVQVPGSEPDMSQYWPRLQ
In short: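 DMSO-referenced bidirectional fits of reporter mRNA fluorescence; HepG2 with transient cis-promoter MRTUs, 24 h post-dose, RT-PCR plus capillary electrophoresis detection.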

[10] = ATG_Sox_CIS: Attagene CIS-FACTORIAL HepG2 Assay for human SRY-box transcription factor (SOX) (AID 2282960); settings: HepG2 Attagene cis-factorial SOX reporter, mRNA; actives raise or lower the signal
In short: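 Read-out: fluorescent RT-PCR products of SOX1-linked reporter transcripts resolved by capillary electrophoresis, fitted bidirectionally against DMSO. Transiently transfected HepG2 cells, 24 h after chemical exposure, endogenous transcription factor activity.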

[11] = biological target: Transcription factor Sp1 (Homo sapiens) (UniProt P08047); experiment: ATG_Sp1_CIS: Attagene CIS-FACTORIAL HepG2 Assay for human Specificity Protein 1 (Sp1) (AID 2282961); settings: HepG2 Sp1 cis-reporter transcription, actives raise or lower the signal
Transcription factor Sp1 (Homo sapiens), sequence (P08047 whole entry, looked up): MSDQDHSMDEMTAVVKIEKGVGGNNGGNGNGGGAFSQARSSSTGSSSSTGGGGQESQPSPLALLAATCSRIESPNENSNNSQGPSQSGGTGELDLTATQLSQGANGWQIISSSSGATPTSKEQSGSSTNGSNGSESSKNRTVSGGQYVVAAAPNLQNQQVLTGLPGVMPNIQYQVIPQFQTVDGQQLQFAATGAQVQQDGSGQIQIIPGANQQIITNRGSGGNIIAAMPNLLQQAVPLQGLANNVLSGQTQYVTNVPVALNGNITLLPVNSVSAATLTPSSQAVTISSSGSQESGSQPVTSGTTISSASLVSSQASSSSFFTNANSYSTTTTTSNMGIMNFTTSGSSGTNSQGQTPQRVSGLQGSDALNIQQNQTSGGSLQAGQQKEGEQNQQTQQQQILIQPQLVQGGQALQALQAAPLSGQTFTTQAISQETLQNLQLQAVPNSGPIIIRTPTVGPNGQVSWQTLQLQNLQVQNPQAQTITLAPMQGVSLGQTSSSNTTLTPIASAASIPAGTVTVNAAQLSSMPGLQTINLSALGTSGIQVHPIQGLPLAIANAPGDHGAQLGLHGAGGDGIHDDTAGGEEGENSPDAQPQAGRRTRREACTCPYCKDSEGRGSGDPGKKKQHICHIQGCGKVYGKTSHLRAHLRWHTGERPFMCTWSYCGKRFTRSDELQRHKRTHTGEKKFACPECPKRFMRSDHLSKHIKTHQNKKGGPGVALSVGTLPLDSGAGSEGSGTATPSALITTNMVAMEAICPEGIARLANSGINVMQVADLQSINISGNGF
In short: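 Read-out: fluorescence of 6-FAM-labeled, HpaI-digested RT-PCR products separated by capillary electrophoresis. HepG2 cells carried transfected cis-element reporter units and were exposed to chemicals for 24 h; gain or loss of signal fitted relative to DMSO.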

[12] = ATG_SREBP_CIS: Attagene CIS-FACTORIAL HepG2 Assay for human Sterol Regulatory Element Binding (SREBP) (AID 2282962); settings: HepG2 Attagene cis-factorial SREBP reporter, mRNA; actives raise or lower the signal
In short: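 In this cis-format assay, HepG2 liver cells express reporters controlled by promoter elements responsive to native transcription factors. Exposure lasts 24 h; reporter mRNA fluorescence from capillary electrophoresis gives the signal, fitted bidirectionally against DMSO.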

[13] = biological target: Signal transducer and activator of transcription 3 (Homo sapiens) (UniProt P40763); experiment: ATG_STAT3_CIS: Attagene CIS-FACTORIAL HepG2 Assay for human Signal Transducer and Activator of Transcription 3 (STAT3) (AID 2282963); settings: HepG2, Attagene cis-factorial STAT3 reporter transcription; actives raise or lower the signal
Signal transducer and activator of transcription 3 (Homo sapiens), sequence (P40763 whole entry, looked up, the tested form may be a part): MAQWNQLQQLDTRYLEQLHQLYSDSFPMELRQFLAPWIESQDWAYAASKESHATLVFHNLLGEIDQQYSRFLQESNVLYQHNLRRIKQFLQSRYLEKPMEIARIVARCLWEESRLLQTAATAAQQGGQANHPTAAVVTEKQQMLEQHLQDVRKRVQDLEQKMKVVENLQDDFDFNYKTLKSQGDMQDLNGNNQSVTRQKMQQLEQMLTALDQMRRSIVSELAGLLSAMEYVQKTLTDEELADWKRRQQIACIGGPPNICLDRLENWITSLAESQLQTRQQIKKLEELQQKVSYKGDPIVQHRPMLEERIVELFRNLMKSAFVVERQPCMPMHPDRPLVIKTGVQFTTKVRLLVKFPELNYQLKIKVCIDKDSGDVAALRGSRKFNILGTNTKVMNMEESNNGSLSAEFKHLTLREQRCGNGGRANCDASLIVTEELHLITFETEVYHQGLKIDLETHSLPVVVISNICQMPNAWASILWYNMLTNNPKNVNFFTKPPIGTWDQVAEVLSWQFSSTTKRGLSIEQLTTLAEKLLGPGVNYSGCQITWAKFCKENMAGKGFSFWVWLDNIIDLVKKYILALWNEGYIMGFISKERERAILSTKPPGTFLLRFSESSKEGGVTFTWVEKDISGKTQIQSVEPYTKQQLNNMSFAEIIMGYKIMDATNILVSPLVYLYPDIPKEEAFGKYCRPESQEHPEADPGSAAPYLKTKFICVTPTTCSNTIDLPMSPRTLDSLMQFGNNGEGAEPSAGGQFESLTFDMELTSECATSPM
In short: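 Fluorescence intensity of 6-FAM-labelled reporter fragments, separated by capillary electrophoresis after RT-PCR, gave the signal. Cells were HepG2 transfected with cis-element reporter units and treated 24 h; fitting was bidirectional relative to DMSO.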

[14] = ATG_TA_CIS: Attagene CIS-FACTORIAL HepG2 Assay for human TA Basal Promoter (AID 2282964); settings: HepG2 Attagene CIS-factorial TA basal promoter reporter; actives raise or lower the signal
In short: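 Multiplexed mRNA reporter assay, HepG2, 24 h. Reporter cDNA amplified, 6-FAM primer-extended, HpaI-cut, CE-sized; DMSO = negative control and baseline.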

[15] = ATG_M_32_CIS: Attagene CIS-FACTORIAL HepG2 Assay for M32 Transcription Factor (Internal Marker) (AID 2282949); settings: HepG2 Attagene cis-factorial M32 reporter, mRNA; actives raise or lower the signal;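 also: background control marker of the multiplexed CIS panel rather than a real target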
In short: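 HepG2 human liver cells transiently transfected with cis-promoter-driven multiple reporter transcription units, dosed 24 h. Reporter mRNA quantified by RT-PCR, FAM-labelled primer extension, HpaI digest and capillary electrophoresis; bidirectional fit versus DMSO baseline.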

[16] = ATG_PXRE_CIS: Attagene CIS-FACTORIAL HepG2 Assay for human Pregnane X Receptor Element (PXRE) (AID 2282957); settings: HepG2 Attagene CIS-FACTORIAL PXRE reporter, mRNA; actives raise or lower the signal
In short: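 After a 24 h chemical incubation, total RNA from transfected HepG2 cells was reverse-transcribed and reporter cDNA amplified, FAM-labeled, HpaI-digested and sized by capillary electrophoresis. DMSO served as baseline for bidirectional curve fitting.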

[17] = ATG_PPRE_CIS: Attagene CIS-FACTORIAL HepG2 Assay for human Peroxisome Proliferator-activated Response Element (PPRE) (AID 2282958); settings: HepG2 PPRE cis-element reporter, Attagene transcription factor profiling; actives raise or lower the signal
In short: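 Read-out: fluorescent reporter mRNA fragments resolved by capillary electrophoresis after RT-PCR. HepG2 cells carried transiently transfected PPRE-driven cis reporter constructs and were dosed for 24 h; gain or loss of signal fitted relative to DMSO.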

[18] = ATG_RORE_CIS: Attagene CIS-FACTORIAL HepG2 Assay for human RAR-related Orphan Receptor Element (RORE) (AID 2282959); settings: HepG2 Attagene cis-factorial RORE reporter, mRNA; actives raise or lower the signal
In short: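 Readout: fluorescent reporter mRNA by RT-PCR plus capillary electrophoresis, 24 h after dosing transfected HepG2 cells. Endogenous transcription factor activity on a cis promoter element is measured. Gain or loss of signal fitted against DMSO.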

[19] = ATG_TCF_b_cat_CIS: Attagene CIS-FACTORIAL HepG2 Assay for human T-Cell-Factor with beta-catenin (TCF/b-cat) (AID 2282965); settings: HepG2 TCF/beta-catenin cis-reporter transcription, actives raise or lower the signal
In short: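 HepG2 cells transiently transfected with cis-promoter-driven multiplexed reporter units; reporter mRNA measured 24 h after dosing by RT-PCR, FAM labelling, HpaI digestion and capillary electrophoresis. Bidirectional fitting relative to DMSO baseline.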

[20] = biological target: Hypoxia-inducible factor 1-alpha (Homo sapiens) (UniProt Q16665); experiment: ATG_HIF1a_CIS: Attagene CIS-FACTORIAL HepG2 Assay for human Hypoxia Inducible Factor 1 (HIF1A) (AID 2282951); settings: HepG2 Attagene cis-factorial HIF1a reporter transcription; actives raise or lower the signal
Hypoxia-inducible factor 1-alpha (Homo sapiens), sequence (Q16665 whole entry, looked up): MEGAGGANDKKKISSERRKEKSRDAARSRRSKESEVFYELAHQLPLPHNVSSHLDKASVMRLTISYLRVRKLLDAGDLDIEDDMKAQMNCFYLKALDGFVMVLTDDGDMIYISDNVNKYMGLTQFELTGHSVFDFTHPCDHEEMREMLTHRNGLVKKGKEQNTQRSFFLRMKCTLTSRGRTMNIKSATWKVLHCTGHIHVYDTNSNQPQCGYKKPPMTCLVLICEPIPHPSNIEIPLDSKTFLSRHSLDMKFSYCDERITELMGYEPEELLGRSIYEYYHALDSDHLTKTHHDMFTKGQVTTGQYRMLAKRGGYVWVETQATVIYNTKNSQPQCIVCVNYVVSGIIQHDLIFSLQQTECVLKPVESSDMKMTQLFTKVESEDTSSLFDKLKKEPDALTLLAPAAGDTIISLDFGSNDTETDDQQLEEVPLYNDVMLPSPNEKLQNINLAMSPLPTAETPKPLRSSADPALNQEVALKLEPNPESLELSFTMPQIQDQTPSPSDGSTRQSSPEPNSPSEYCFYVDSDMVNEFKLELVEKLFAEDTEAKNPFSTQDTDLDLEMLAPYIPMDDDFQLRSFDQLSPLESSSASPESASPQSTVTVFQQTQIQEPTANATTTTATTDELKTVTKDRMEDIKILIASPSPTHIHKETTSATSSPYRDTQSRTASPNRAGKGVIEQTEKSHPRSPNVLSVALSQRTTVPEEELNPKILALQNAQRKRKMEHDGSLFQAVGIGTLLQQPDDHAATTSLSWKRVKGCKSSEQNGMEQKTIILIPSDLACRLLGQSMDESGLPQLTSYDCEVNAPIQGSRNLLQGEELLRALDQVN
In short: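 RT-PCR/capillary electrophoresis fluorescence readout of reporter transcripts from endogenous-TF-driven cis elements in transfected HepG2 cells, 24 h exposure; activity fitted in both directions against DMSO controls.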

Measured: AC50

Clc1ccc(COC(Cn2ccnc2)c2ccc(Cl)cc2Cl)cc1 (configuration not stated)
not listed: [15] | [16] | [17] | [18] | [19] | [20]
inactive: all other assays above

Oc1cccc2cccnc12
active: [7] 148 µM | [16] 27.5 µM and 95.5 µM
inactive: [1] | [3] | [15] | [4] | [5] | [6] | [7] | [8] | [9] | [17] | [18] | [10] | [11] | [12] | [13] | [14] | [19]

OCc1ccco1
not listed: [2] | [16]
inactive: all other assays above

O=[N+]([O-])c1c(Cl)c(Cl)cc(Cl)c1Cl
active: [15] 0.0842 µM | [16] 18.2 µM
not listed: [2] | [8]
inactive: all other assays above

C[C@@H](Oc1ccc(Cl)cc1Cl)C(=O)O
not listed: [8] | [15] | [16] | [17]
inactive: all other assays above

CCC(C)(C)c1ccc(O)c(C(C)(C)CC)c1
active: [1] 5.81 µM | [17] 11.1 µM
not listed: [2] | [16]
inactive: all other assays above

CCCCP(CCCC)CCCC
active: [16] 23.6 µM
not listed: [2] | [8] | [17]
inactive: all other assays above

C=C(C)C(=O)[O][Sn]([CH2]CCC)([CH2]CCC)[CH2]CCC
active: [1] 0.0112 µM | [3] 0.612 µM | [5] 0.656 µM | [6] 0.68 µM | [7] 0.412 µM | [9] 0.514 µM | [17] 0.0903 µM | [14] 0.591 µM
not listed: [2]
inactive: all other assays above

C=C(C)C#N
not listed: [2] | [15] | [17] | [19]
inactive: all other assays above

CC1(C)CCC(Cc2ccc(Cl)cc2)C1(O)Cn1cncn1 (configuration not stated)
active: [8] 24.2 µM | [16] 2.43 µM | [12] 9.3 µM
not listed: [2] | [15] | [19]
inactive: all other assays above

C[C@H]1O[C@@H](O[C@H]2[C@@H](O)C[C@H](O[C@H]3[C@@H](O)C[C@H](O[C@H]4CC[C@@]5(C)[C@H](CC[C@@H]6[C@@H]5CC[C@]5(C)[C@@H](C7=CC(=O)OC7)CC[C@]65O)C4)O[C@@H]3C)O[C@@H]2C)C[C@H](O)[C@@H]1O
active: [3] 0.254 µM | [5] 0.0564 µM | [16] 0.0564 µM | [11] 3.3 µM | [12] 7.83 µM | [13] 0.196 µM
not listed: [2] | [6]
inactive: all other assays above

Cl/C=C\C[N+]12CN3CN(CN(C3)C1)C2
active: [1] 44.6 µM | [3] 100 µM | [6] 158 µM | [16] 45.2 µM | [19] 26 µM
not listed: [2] | [17]
inactive: all other assays above

CNC(=O)O/N=C/C(C)(C)S(C)=O (configuration not stated)
active: [6] 154 µM
not listed: [2]
inactive: all other assays above

O=C(Nc1ccc2[nH]ccc2c1)c1cc2cc(F)ccc2n1Cc1cccc(F)c1
inactive: [15] | [4] | [20] | [17] | [18] | [12] | [13]
active: [1] 2.93 µM | [3] 18.2 µM | [5] 18.3 µM | [6] 20.7 µM | [7] 11 µM | [8] 17.3 µM | [9] 13.9 µM | [16] 2.75 µM | [10] 16.8 µM | [11] 14.7 µM | [14] 14 µM | [19] 15.8 µM

CCC1(c2ccc(N)cc2)CCC(=O)NC1=O (configuration not stated)
active: [16] 64.9 µM
not listed: [2] | [8] | [17] | [20]
inactive: all other assays above
